# Where a name gives a salt, the structure may show the parent alone.
# Assays:
# Experiment in all cases: Euclidean distance of Cell Painting phenotypic profile (signed KS, 77 features) to DMSO centroid (dimensionless distance); higher = stronger phenotypic change vs DMSO (phenoactivity)
# Details in all cases: 48 h; 5 or 10 uM (library dependent)
# 786-O = tested on: 786-O
# Procedure, shortened: (§1)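 Phenoactivity is defined as the Euclidean distance from a compound profile to the median vehicle profile. Each profile comprised 77 Harmony features, scored as signed Kolmogorov-Smirnov statistics versus same-plate vehicle wells, then plate-position corrected, correlation-weighted and replicate-averaged at the top dose. Five cancer lines and one healthy fibroblast line were exposed to library compounds for 48 h at 10 or 5 uM (0.1% DMSO final).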
# A549 = tested on: A549
# Procedure, shortened: as §1
# FB = tested on: FB
# Procedure, shortened: as §1
# HEPG2 = tested on: HEPG2
# Procedure, shortened: as §1
# OVCAR4 = tested on: OVCAR4
# Procedure, shortened: as §1
# DU145 = tested on: DU145
# Procedure, shortened: as §1
SMILES,Euclidean distance (786-O),Euclidean distance (A549),Euclidean distance (FB),Euclidean distance (HEPG2),Euclidean distance (OVCAR4),Euclidean distance (DU145)
O=C(O)c1nn(Cc2ccc(Cl)cc2Cl)c2ccccc12 [Lonidamine],0.877,1.12,1.09,0.957,1.52,
CC[C@@]1(O)C(=O)OCc2c1cc1n(c2=O)Cc2cc3ccccc3nc2-1 [Camptothecin],3.86,3.88,4.14,2.87,3.96,
C[C@@]12N[C@@H](Cc3ccccc31)c1ccccc12 [(-)-MK 801 Maleate],1,1.63,3.8,1.69,4.43,1.84
COc1ccc(C(=O)N2CCCC2=O)cc1 [Aniracetam],0.962,1.09,1.01,0.635,1.07,
N#C[C@H](O[C@@H]1O[C@H](C(=O)O)[C@@H](O)[C@H](O)[C@H]1O)c1ccccc1 [Laetrile],0.989,0.766,0.899,0.702,1.45,
O=C1CCC[C@@H]2[C@H]3CCCN4CCC[C@@H](CN12)[C@@H]34 [(+)-Matrine],1,0.876,1.03,0.874,0.759,0.902
CC[C@H]1CN2CC[C@H]1C[C@@H]2[C@@H](O)c1ccnc2ccc(OC)cc12 [Hydroquinidine],0.75,0.791,1.18,0.881,1.23,0.64
O=C/C=C/c1ccccc1 [Cinnamaldehyde],1,0.658,0.954,1.14,0.848,0.988
CC(=O)c1c(O)cc(C)oc1=O [Sodium dehydroacetate],0.865,0.572,0.998,0.348,0.896,
CO[C@]12C[C@@H](COC(=O)c3cncc(Br)c3)CN(C)[C@@H]1Cc1cn(C)c3cccc2c13 [Nicergoline],1.37,0.701,0.963,0.72,0.762,
CN1C(=O)CCS(=O)(=O)C1c1ccc(Cl)cc1 (stereo not drawn) [Chlormezanone],1.52,0.681,0.695,0.59,1.23,
C[C@]12CC[C@H]3[C@@H](CC[C@@]45O[C@@H]4C(O)=C(C#N)C[C@]35C)[C@@H]1CC[C@@H]2O [Trilostane],1.94,1.35,0.851,1.01,1.12,
O=C(O)CCCc1ccc(N(CCCl)CCCl)cc1 [Chloroambucil],2.21,1.7,1.7,0.893,1.49,0.964
"CN1CCc2cc3c(cc2C1C1OC(=O)c2c1ccc1c2OCO1)OCO3 (single isomer, unassigned; (+)) [(+)-Bicuculline]",1.27,0.94,0.836,0.778,1.48,0.878
COc1ccc2[nH]cc(CCN)c2c1 [5-Methoxytryptamine],0.978,0.912,1.38,0.952,0.882,0.758
CN(C)C(=O)Oc1cc(OC(=O)N(C)C)cc(C(O)CNC(C)(C)C)c1 (stereo not drawn) [Bambuterol HCl],0.701,0.719,1.12,0.521,1.48,1.13
C[C@]12CCC(=O)C(O)=C1CC[C@@H]1[C@@H]2CC[C@]2(C)C(=O)CC[C@@H]12 [Formestane],1.02,0.913,1.08,0.763,0.703,
N#Cc1ccc(N2CCC[C@@H]2[C@@H](O)C(F)(F)F)cc1C(F)(F)F [Ligandrol (LGD-4033. VK-5211)],1.52,1.1,1.1,0.87,1.15,0.95
CC(Cc1ccc(O)cc1)NCC(O)c1cc(O)cc(O)c1 (stereo not drawn) [Fenoterol hydrobromide],0.772,0.319,0.734,0.461,0.781,0.524
COc1cc2c(c(OC)c1OC)-c1ccc(OC)c(=O)cc1[C@@H](NC(C)=O)CC2 [Colchicine],3.12,3.04,2.88,3.8,3.18,4.54
C=CC(=O)N[C@H]1C=C(C)c2c(-c3cnc4ccccc4c3)c3c(N)ncnc3n2C1,1.49,1.6,1.95,1.26,1.39,
O=C(O[C@H]1C[C@H]2CC[C@@H](C1)[N+]21CCCC1)C(O)(c1ccccc1)c1ccccc1 [Trospium chloride],0.712,0.693,0.927,0.66,1.39,0.879
C[C@]12CC[C@H](O)C[C@@H]1CC[C@@H]1[C@@H]2CC[C@]2(C)C(=O)CC[C@@H]12 [Epiandrosterone],1.32,1.2,1.34,0.785,0.989,0.784
COC1=C[C@@H]2[C@@H]3Cc4ccc(OC)c(O)c4[C@]2(CCN3C)CC1=O [Sinomenine],0.934,0.651,0.89,0.668,0.854,
COc1ccc(C(CN(C)C)C2(O)CCCCC2)cc1 (stereo not drawn) [Venlafaxine],0.992,0.49,0.691,0.558,1.02,
Cc1cccc(C)c1NC(=O)CN1CCCC1=O [Nefiracetam],1.15,0.499,0.708,1.11,1.2,
CCN1C[C@]2(OC(=O)c3ccccc3NC(C)=O)CC[C@H](OC)[C@@]34[C@@H]2C[C@@H]([C@@H]13)[C@@]1(O)C[C@H](OC)[C@H]2C[C@@H]4[C@]1(O)[C@H]2OC [Lappaconitine],0.914,0.59,1.1,0.579,1.35,

# — the supplement of paper PMC10127200
